Source: PubChem BioAssay
Calls of active or inactive are those of the source.

Experiments:
[1] = binders of probe aFSTL3 on microarray, primary screen, stem cell growth factor project, biochemical, small-molecule microarray, fluorescence 635/667 (AID 1064); conditions: higher = more signal;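 note: measures binding of the biotinylated anti-FSTL3 antibody to printed compounds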
[2] = binders from COS7 lysate, DM2A8 probe, primary screen, torsin A project, cell lysate, small-molecule microarray, fluorescence 635/667 (AID 1065); conditions: higher = more signal, COS7 lysate expressing mutant human TOR1A
[3] = binders of probe aFGF2 on microarray, primary screen, stem cell growth factor project, biochemical, small-molecule microarray, fluorescence 635/667 (AID 1067); conditions: higher = more signal;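 note: measures binding of biotinylated aFGF2 protein to printed compounds on slides; z-score merges feature fluorescence and signal-to-noise across triplicate slides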
[4] = binders of probe aFGF10 on microarray, primary screen, stem cell growth factor project, biochemical, small-molecule microarray, fluorescence 635/667 (AID 1071); conditions: higher = more signal;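 note: score merges 667 nm spot intensity and signal to noise from triplicate slides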
[5] = target: Neurogenic locus notch homolog protein 2 (Homo sapiens) (UniProt Q04721); assay: Notch2 binders on small-molecule microarrays, primary screen, biochemical, small-molecule microarray, 635 nm fluorescence, stem cell growth factors (AID 1073); conditions: Notch2 binding, higher = more signal
[6] = target: Pro-neuregulin-1, membrane-bound isoform (Homo sapiens) (UniProt Q02297); assay: NRG1 binders on small-molecule microarrays, primary screen, psychiatric disease protein project, biochemical, small-molecule microarray, fluorescence 635/667 (AID 1075); conditions: NRG1 binding, 635 nm fluorescence, higher = more signal;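 note: score combines 667 nm spot fluorescence with signal to noise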
[7] = system: Neuregulin-1 EGF-like domain; assay: binders of neuregulin-1 EGF-like domain, primary screen, biochemical, small-molecule microarray, 635 nm fluorescence (AID 1081); conditions: small-molecule microarray binding, higher = more signal;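 note: binding of the protein to compounds printed on small-molecule microarray slides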
[8] = FRG1 promoter luciferase signal modulators, primary screen, FRG1 inhibition for FSHD, cell-based, C2C12 myotubes, firefly/Renilla luciferase, luminescence (AID 1084); conditions: higher = more signal, called active from +8 up or from −8 down
[9] = binders of probe aFST on microarray, primary screen, stem cell growth factor project, biochemical, small-molecule microarray, fluorescence 635/667 (AID 1086); conditions: higher = more signal;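 note: score merges 667 nm fluorescence with signal-to-noise of each printed compound spot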
[10] = binders of probe aHhip on microarray, primary screen, stem cell growth factor project, biochemical, small-molecule microarray, fluorescence 635/667 (AID 1087); conditions: higher = more signal;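 note: score merges spot fluorescence at 667nm with spot signal to noise ratio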

Sequence of Neurogenic locus notch homolog protein 2 (Homo sapiens) (Q04721 whole entry, looked up, canonical isoform): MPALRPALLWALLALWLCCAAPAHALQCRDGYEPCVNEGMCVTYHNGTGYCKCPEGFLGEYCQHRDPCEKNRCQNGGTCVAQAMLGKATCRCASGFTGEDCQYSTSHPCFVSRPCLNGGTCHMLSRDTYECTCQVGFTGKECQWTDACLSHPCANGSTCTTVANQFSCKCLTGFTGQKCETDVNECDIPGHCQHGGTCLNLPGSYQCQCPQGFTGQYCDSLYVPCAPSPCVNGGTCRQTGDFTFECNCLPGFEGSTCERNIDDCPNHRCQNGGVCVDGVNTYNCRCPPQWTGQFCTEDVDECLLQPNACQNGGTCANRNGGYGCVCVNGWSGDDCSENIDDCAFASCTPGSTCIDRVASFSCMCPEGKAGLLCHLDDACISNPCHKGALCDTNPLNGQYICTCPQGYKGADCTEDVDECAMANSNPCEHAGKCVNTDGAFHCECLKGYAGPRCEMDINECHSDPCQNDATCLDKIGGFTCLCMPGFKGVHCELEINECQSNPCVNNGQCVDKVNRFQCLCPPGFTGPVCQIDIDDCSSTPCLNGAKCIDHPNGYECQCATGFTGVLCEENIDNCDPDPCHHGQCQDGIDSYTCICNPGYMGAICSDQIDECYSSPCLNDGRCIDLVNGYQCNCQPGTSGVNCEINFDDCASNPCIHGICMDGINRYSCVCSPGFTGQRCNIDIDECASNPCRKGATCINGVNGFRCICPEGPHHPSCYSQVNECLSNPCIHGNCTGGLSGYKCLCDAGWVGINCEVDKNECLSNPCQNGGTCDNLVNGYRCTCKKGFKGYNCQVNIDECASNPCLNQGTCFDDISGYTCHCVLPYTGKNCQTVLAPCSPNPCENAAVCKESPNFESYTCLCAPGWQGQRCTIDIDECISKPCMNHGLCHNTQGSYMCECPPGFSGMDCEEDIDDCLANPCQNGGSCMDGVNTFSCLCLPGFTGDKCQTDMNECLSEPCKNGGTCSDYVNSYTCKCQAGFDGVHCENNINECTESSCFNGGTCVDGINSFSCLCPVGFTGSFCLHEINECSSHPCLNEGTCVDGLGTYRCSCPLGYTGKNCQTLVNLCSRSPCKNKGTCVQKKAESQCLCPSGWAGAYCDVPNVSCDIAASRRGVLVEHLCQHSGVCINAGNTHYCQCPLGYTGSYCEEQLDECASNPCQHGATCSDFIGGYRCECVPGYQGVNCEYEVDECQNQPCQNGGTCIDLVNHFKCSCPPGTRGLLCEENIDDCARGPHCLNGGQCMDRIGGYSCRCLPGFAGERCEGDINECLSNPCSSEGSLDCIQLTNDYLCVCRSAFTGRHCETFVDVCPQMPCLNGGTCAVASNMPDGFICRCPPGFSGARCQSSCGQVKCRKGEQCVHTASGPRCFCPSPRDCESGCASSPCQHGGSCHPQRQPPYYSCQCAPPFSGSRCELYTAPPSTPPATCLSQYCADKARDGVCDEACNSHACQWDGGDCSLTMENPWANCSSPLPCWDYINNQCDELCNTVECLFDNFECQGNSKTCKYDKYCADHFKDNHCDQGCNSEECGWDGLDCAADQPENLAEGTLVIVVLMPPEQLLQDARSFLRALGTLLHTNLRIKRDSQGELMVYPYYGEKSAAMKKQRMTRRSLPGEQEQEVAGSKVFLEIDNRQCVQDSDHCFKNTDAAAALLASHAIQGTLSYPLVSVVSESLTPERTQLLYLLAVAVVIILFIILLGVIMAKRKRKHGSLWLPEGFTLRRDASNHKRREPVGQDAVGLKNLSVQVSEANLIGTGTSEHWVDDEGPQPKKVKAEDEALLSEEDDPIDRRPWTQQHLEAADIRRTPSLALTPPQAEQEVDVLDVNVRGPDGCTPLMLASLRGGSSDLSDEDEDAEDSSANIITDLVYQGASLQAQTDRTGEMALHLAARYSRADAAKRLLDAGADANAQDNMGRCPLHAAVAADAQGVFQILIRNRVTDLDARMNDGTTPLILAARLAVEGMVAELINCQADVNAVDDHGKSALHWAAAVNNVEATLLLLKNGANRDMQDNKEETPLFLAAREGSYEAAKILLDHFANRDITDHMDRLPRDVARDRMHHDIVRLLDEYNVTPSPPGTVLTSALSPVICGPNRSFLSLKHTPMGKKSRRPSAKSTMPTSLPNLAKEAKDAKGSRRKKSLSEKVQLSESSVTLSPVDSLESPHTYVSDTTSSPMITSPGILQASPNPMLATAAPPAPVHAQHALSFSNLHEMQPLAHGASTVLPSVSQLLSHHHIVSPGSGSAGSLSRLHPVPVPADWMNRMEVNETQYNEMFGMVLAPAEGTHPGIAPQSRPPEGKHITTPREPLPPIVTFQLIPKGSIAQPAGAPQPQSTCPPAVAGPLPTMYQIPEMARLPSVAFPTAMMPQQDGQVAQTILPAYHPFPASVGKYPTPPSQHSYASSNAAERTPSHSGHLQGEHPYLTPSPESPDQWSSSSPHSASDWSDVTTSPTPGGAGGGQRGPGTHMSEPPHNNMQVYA
Sequence of Pro-neuregulin-1, membrane-bound isoform (Homo sapiens) (Q02297 whole entry, looked up, the tested form may be a part, canonical isoform): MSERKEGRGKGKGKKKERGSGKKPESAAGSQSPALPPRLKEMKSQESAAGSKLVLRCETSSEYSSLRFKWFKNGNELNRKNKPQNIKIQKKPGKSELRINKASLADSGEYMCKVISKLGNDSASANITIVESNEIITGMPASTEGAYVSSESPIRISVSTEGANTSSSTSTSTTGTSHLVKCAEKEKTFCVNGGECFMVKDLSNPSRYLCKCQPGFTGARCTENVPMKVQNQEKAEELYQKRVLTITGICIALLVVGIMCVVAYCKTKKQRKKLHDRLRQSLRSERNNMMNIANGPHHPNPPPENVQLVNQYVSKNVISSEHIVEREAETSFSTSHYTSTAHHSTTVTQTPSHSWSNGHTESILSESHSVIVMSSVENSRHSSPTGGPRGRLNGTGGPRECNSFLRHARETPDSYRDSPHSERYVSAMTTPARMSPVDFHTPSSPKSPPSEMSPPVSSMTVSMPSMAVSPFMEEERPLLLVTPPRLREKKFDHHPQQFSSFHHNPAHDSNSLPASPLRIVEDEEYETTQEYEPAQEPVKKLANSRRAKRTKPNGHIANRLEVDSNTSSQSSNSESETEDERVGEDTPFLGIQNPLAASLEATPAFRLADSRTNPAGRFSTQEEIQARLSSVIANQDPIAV

Row | Compound | composite z-score [1] | composite z-score [2] | composite z-score [3] | composite z-score [4] | composite z-score [5] | composite z-score [6] | composite z-score [7] | z-score [8] | composite z-score [9] | composite z-score [10]
1 | O=C(CS)NCCCCCNC(=O)[C@H]1C[C@H]2C(=O)NCC(=O)N2[C@H]1c1ccc(O)cc1 | 0.205 | 0.354 | -0.159 | -0.583 | -1.4 | -0.83 | -0.0307 | 1.41 (inactive) | -0.753 | -0.204
2 | O=C1OCC=C[C@H]2OC34C=CCN(CCN5CCOCC5)C(=O)[C@H]3N(CCO)C(=O)[C@@H]4[C@@H]12 (stereo not given in full) | -0.341 | -0.483 | -0.0985 | -0.659 | -0.273 | 0.605 | 0.242 | 1.02 (inactive) | -0.218 | -0.412
3 | COC(=O)c1c2oc(c1C(=O)OC)C(=O)N[C@@H](C(C)C)Cn1cc(nn1)C1(CCCCC1)NC(=O)N[C@H](CO)CC2 | -0.458 | 0.104 | -0.124 | 0.471 | -0.178 | 0.356 | 0.859 | -0.965 (inactive) | -0.0464 | 0.0881
4 | O=C1NC(=O)C2C1C=CC(C(O)c1ccc(I)cc1)N2Nc1ccc(Cl)cc1Cl (stereo not given) | 0.256 | -0.396 | -0.0085 | 0.29 | 1.43 | 1.49 | 0.991 | -0.526 (inactive) | 0.794 | -0.321
5 | C=CCC(OC(C)=O)[C@@H]1[C@@H](N(Cc2cc3ccccc3o2)C(=O)Cc2ccc(OC)cc2)c2cc(OCCCO)ccc2N1C(=O)c1ccc2ccccc2c1 (stereo not given in full) | 0.0894 | 0.196 | -0.062 | 0.0575 | -0.709 | -0.336 | -0.0601 | -0.194 (inactive) | -0.005 | 0.0505
6 | O=c1cccc(-c2ccccc2Cl)o1 | -0.152 | -0.201 | -0.0621 | 0.366 | 0.772 | -0.234 | 0.311 | 1.17 (inactive) | 0.241 | -0.0047
7 | O=C1O[C@H](c2ccccc2)[C@H](c2ccccc2)N2[C@H]1[C@@H](C(=O)N1CCN(c3ncccn3)CC1)[C@]1(C(=O)Nc3ccc(C#CC4=CCCCC4)cc31)[C@H]2c1ccccc1OCCO | -0.218 | 0.337 | 0.009 | 0.548 | 1.25 | 0.694 | 1.26 | -0.342 (inactive) | 0.239 | 0.0139
8 | CC(C)C(=C=CC[C@H](O)c1ccc(CO)o1)CCO | 0.0959 | 1.5 | -0.141 | 0.153 | -0.57 | 1.57 | 1.16 | 0.859 (inactive) | 0.164 | -0.202
9 | CN1C(=O)C2C=CC(C(O)c3c(F)cccc3Cl)N(NC(=O)OC(C)(C)C)C2C1=O (stereo not given) | 0.171 | 0.233 | 0.0111 | 1.11 | 1.23 | 1.49 | 1.3 | 0.636 (inactive) | 0.888 | 0.0623
10 | O=C1O[C@@H](c2ccccc2)[C@@H](c2ccccc2)N2[C@@H](c3ccc(OCCO)cc3)[C@]3(C(=O)Nc4ccc(C#CC5=CCCCC5)cc43)[C@@H](C(=O)N3CCCCCCC3)[C@H]12 | 3.69 | 1.51 | 0.753 | 0.867 | 1.49 | 1.38 | 1.26 | 1.75 (inactive) | 3.12 | 0.354
11 | COC(=O)[C@@]1(CCC(=O)OC(C)(C)C)N=C(c2ccc(OCCCO)cc2)O[C@H]1c1ccccc1 | 0.579 | -0.168 | -0.024 | -0.0016 | 0.124 | 0.916 | 0.774 | 0.174 (inactive) | -0.164 | 0.0505
12 | COCCCNC(=O)[C@@]1(Sc2ccc(C)cc2)CC(=O)N(Cc2ccccc2Cl)[C@@H]1c1ccc(CO)cc1 | 0.59 | 2.15 | -0.119 | 0.429 | 0.307 | 1.14 | 0.938 | -2.45 (inactive) | 0.393 | -0.0645
13 | CN(C)CCCCCCNC(=O)[C@@H]1C[C@@H]2C(=O)N3CCC[C@H]3C(=O)N2[C@@H]1c1ccc(O)cc1 | 0.675 | 1.9 | 0.0923 | 1.18 | 0.697 | 0.543 | 1.35 | 1.53 (inactive) | 0.886 | 0.124
14 | COC(=O)[C@@]1(Cc2ccc(F)cc2)[C@H]2c3cc(C(=O)N(C)C)n(Cc4cc(C)n(C)n4)c3C[C@H]2CN1C(=O)c1ccccc1 | 0.274 | 0.85 | -0.19 | 0.515 | 1.61 | 1.66 | 1.29 | 0.0894 (inactive) | 0.967 | 0.0139
15 | [N-]=[N+]=NCc1ccccc1[C@@H]1OC(c2ccc(OCCCO)cc2)=N[C@]1(CCS(=O)(=O)c1ccccc1)C(=O)N1CCCCC1 | 0.0217 | -0.267 | 0.0714 | 0.398 | 1.66 | 2.13 | 1.28 | -0.0344 (inactive) | 1.69 | -0.26
16 | O=C(NCCN1CCOCC1)[C@@H]1c2ccccc2C(=O)N(Cc2cc(C(F)(F)F)cc(C(F)(F)F)c2)[C@H]1c1ccc(CO)cc1 | 0.284 | 0.183 | -0.116 | -0.214 | -1.28 | 1.27 | 1.25 | 0.0006 (inactive) | 0.0794 | -0.0994
17 | C=CCN1C(=O)[C@]2(Cc3ccccc3)N=C(c3ccc(OCCCO)cc3)O[C@@H]2c2ccccc21 | -0.0832 | 0.481 | -0.0119 | -0.0215 | 1.35 | 1.55 | 1.41 | -1.05 (inactive) | 0.395 | -0.0994

Row | Compound | composite z-score [1] | composite z-score [2] | composite z-score [3] | composite z-score [4] | composite z-score [5] | composite z-score [6] | composite z-score [7] | z-score [8] | composite z-score [9] | composite z-score [10]
18 | CN(C)CCCCNC(=O)[C@@H]1C[C@@H]2C(=O)N[C@@H](CCCCN)C(=O)N2[C@@H]1c1ccc(O)cc1 | 0.597 | 0.034 | -0.145 | -0.146 | 0.471 | 0.707 | 1.13 | -0.778 (inactive) | 0.214 | 0.151
19 | COCCCNC(=O)[C@@]1(Cc2ccccc2CN=[N+]=[N-])N=C(c2ccc(OCCCO)cc2)O[C@H]1c1ccccc1CN=[N+]=[N-] | -0.152 | 0.321 | 0.154 | 0.916 | 1.27 | 1.96 | 1.11 | 0.399 (inactive) | 1.43 | -0.286
20 | O=C1O[C@H](c2ccccc2)[C@H](c2ccccc2)N2[C@H]1[C@@H](C(=O)NC[C@H](O)c1ccccc1)[C@]1(C(=O)Nc3ccccc31)[C@H]2c1ccc(O)cc1 | -0.0095 | 0.298 | -0.0342 | -0.111 | 0.633 | -0.199 | 1.19 | 0.484 (inactive) | 0.153 | 0.0542
21 | C=C(/C(=C/C[C@H](OC(C)=O)c1ccc(OCCO)cc1)c1cc(C(=O)OC)ccc1OC)C(C)C | -0.183 | 0.585 | -0.145 | 0.41 | 0.219 | 1.17 | 0.376 | -0.863 (inactive) | 0.388 | -0.175
22 | NCCCCCNC(=O)[C@H]1C[C@H]2C(=O)N[C@@H](Cc3ccccc3)C(=O)N2[C@H]1c1cccc(OCCO)c1 | 2.24 | 0.387 | 0.0364 | 0.116 | 0.352 | 2.05 | 0.408 | 1.27 (inactive) | 1.04 | 0.705
23 | CCCC[C@@H]1C[C@H]1[C@@H](NC(=O)c1cccnc1)c1ccc(Cl)cc1 | 1.58 | -1.02 | -0.423 | -1.77 | -1.69 | -0.549 | -0.977 | 0.188 (inactive) | -0.513 | 0.216
24 | COc1ccc(C(O)C2C=CC3C(=O)N(C)C(=O)C3N2N(c2ccccc2)c2ccccc2)c2ccccc12 (stereo not given) | 0.249 | 0.643 | 0.0346 | 0.412 | 0.295 | 0.85 | 0.894 | -0.14 (inactive) | 0.284 | 0.576
25 | O=C1OCC=C[C@H]2OC34C=CCN(Cn5nnc6ccccc65)C(=O)[C@H]3N(CCCCCO)C(=O)[C@@H]4[C@@H]12 (stereo not given in full) | 0.4 | -0.629 | -0.0069 | -0.138 | -0.637 | 2.53 | 1.16 | -0.564 (inactive) | -0.779 | -0.396
26 | COC(=O)[C@@]1(Cc2ccc(OC)cc2)[C@H]2c3cc(C(=O)N4CCCC4)n(Cc4nc5ccccc5[nH]4)c3C[C@H]2CN1C(=O)c1ccccc1 | 1.13 | 0.572 | 0.417 | 1 | 1.82 | 2.11 | 1.14 | 4.38 (inactive) | 1.65 | -0.229
27 | CC#CC(=O)Oc1ccc(Br)cc1C=CC(=O)OCC | 0.559 | -0.422 | -0.0304 | 0.0178 | -0.497 | 0.334 | 1.34 | 0.128 (inactive) | 0.375 | 0.095
28 | COc1ccc(C#Cc2ccc3c(c2)[C@]2(C(=O)N3)[C@H](c3ccc(O)cc3)N3[C@H](c4ccccc4)[C@H](c4ccccc4)OC(=O)[C@H]3[C@@H]2C(=O)N2CCc3cc(OC)c(OC)cc3C2)cc1 | -0.284 | 0.0877 | 0.0106 | 0.355 | 0.84 | 1.32 | 1.26 | 1.46 (inactive) | 0.464 | 0.0505
29 | OCCCC1=CC(C2CC2)N(Cc2cccc(OC(F)(F)F)c2)CC1 (stereo not given) | -0.367 | 0.406 | -0.208 | -0.771 | -0.464 | -0.106 | 0.677 | 0.606 (inactive) | -0.658 | -0.0373
30 | O=C1NC(=O)C2C1C=CC(C(O)c1ccc(I)cc1)N2Nc1ccccn1 (stereo not given) | 0.193 | 0.142 | 0.0111 | -0.0668 | 0.599 | 1.71 | 0.725 | 0.63 (inactive) | -0.0237 | -0.0173
31 | COC(=O)[C@@]1(Cc2ccccc2)[C@H]2c3cc(C(=O)N(C)C)n(CCc4c[nH]c5ccc(O)cc45)c3C[C@H]2CN1C(=O)c1ccccc1 | 0.808 | -0.0685 | 0.0518 | 0.188 | 0.832 | -0.198 | 1.29 | 0.688 (inactive) | 1.21 | -0.191
32 | COc1ccc([C@H]2C[C@H]3C(I)=C[C@@H]2C(=O)[C@]32CO2)cc1 | -0.434 | 0.241 | -0.12 | 0.17 | 0.0021 | -0.645 | -0.571 | 2.29 (inactive) | 0.169 | -0.0237
33 | C=CCC(OC(C)=O)[C@@H]1[C@@H](N(Cc2ccc(-c3ccccc3)cc2)C(=O)Cc2ccc(F)cc2)c2cc(OCCCO)ccc2N1C(=O)c1ccc2ccccc2c1 (stereo not given in full) | -0.313 | 0.273 | -0.0222 | -0.0326 | 0.166 | -0.158 | -0.31 | 0.375 (inactive) | 0.0263 | -0.226
34 | O=C(NC1CC1)[C@@H]1c2ccccc2C(=O)N(Cc2cc(F)cc(C(F)(F)F)c2)[C@H]1c1ccc(CO)cc1 | 0.388 | 0.195 | -0.172 | 0.327 | -0.697 | -0.13 | 1.04 | -0.594 (inactive) | 0.254 | -0.194
